The text below walks through data of PubChem BioAssay.

Assay [1] is described as follows: differential killing of epithelial or mesenchymal cells, primary screen, imaging, PC-3E GFP, TEM4-18 mCherry, co-culture (AID 1345086).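 On all read-outs here: cells exposed to compound for 72 h before imaging.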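 On red/green cell ratio (normalised): normalised mesenchymal count divided by normalised epithelial count so high means epithelial killing.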 The following applies: imaging cell counts, at 1 µM; for red/green cell ratio (normalised): actives lie on both sides, counts scaled to control wells, 1 = unselective.
Assay [2] in a line: growth inhibition of DIPG glioma cells, dose response, cell-based, SU-DIPG-XVII, MIPE5.0, CellTiter-Glo, qHTS (AID 1347060; cut-off not given, nearly all actives have AC50 up to about 26 µM;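 on AC50: cells exposed to compound for 48 hours before viability readout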). The following applies: SU-DIPG-XVII viability, CellTiter-Glo ATP luminescence. A general note: In ATP-based viability assays light output follows the ATP content of the culture.
Assay [3] can be described thus: growth inhibition of DIPG glioma cells, dose response, cell-based, SU-DIPG-XIII, MIPE4.0, CellTiter-Glo, qHTS (AID 1347061; cut-off not given, nearly all actives have AC50 up to about 37 µM;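 further: cells exposed to compound for 48 hours before readout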). The conditions noted are these: SU-DIPG-XIII viability, CellTiter-Glo ATP luminescence.
The nature of assay [4]: growth inhibition of DIPG glioma cells, dose response, cell-based, JHH-DIPG-1, MIPE4.0, CellTiter-Glo, qHTS (AID 1347062; cut-off not given, nearly all actives have AC50 up to about 27 µM;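 on AC50: cells exposed to compound for two days before readout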). The conditions noted are these: JHH-DIPG-1 viability, CellTiter-Glo ATP luminescence.
Assay [5] in a line: growth inhibition of DIPG glioma cells, dose response, cell-based, SU-DIPG-IV, MIPE4.0, CellTiter-Glo, qHTS (AID 1347063; cut-off not given, nearly all actives have AC50 up to about 30 µM;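 further: compound exposure lasted 48 hours before the viability readout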). The following applies: SU-DIPG-IV viability, CellTiter-Glo ATP luminescence.
Assay [6] in a line: growth inhibition of DIPG glioma cells, dose response, cell-based, SU-DIPG-XIII, MIPE5.0, CellTiter-Glo, qHTS (AID 1347064; cut-off not given, nearly all actives have AC50 up to about 23 µM;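 on AC50: cells exposed to compound for 48 hours before the viability read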). The following applies: SU-DIPG-XIII viability, CellTiter-Glo ATP luminescence.
Setting [7] is: measured here: epithelial PC-3E GFP cell survival.
The mark [8] stands for this setting: measured here: mesenchymal TEM4-18 mCherry cell survival.

SMILES strings stand for the structures. Several values for one entry are separate records, joined by “and”; a condition that tells them apart may be missing. Equal values may be shown once. Results filed as inconclusive are left out. Activity calls are given as the source filed them.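 How the source made its calls, unless noted: active means compounds killing one labelled cell type while sparing the other, by normalised counts and ratio limits, not self-fluorescent; inactive means the rest.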

Consider `Oc1ccc(OCc2ccccc2)cc1`, for which, in assay [1], the red/green cell ratio (normalised) is 1.06 (inactive) and 1.09 (inactive) and 0.97 (inactive). In addition, the normalised cell number in assay [1] (setting [7]) is 0.97 and 1.09 and 0.95; in assay [1] (setting [8]) it was 1.03 and 1.19 and 0.92. The compound was classed as inactive in assay [2], in assay [3], in assay [4], in assay [5] and in assay [6].

With `CCC(C)n1ncn(-c2ccc(N3CCN(c4ccc(OC[C@H]5CO[C@](Cn6cncn6)(c6ccc(Cl)cc6Cl)O5)cc4)CC3)cc2)c1=O` (stereo not given in full), the red/green cell ratio (normalised) in assay [1] was 0.8 (inactive). The normalised cell number in assay [1] (setting [7]) was 1.27; in assay [1] (setting [8]), 1.01. Further, the call in assay [2], in assay [3] and in assay [4] was inactive.

In the case of `O=C(O)c1cn(-c2ccc(F)cc2)c2cc(N3CCNCC3)c(F)cc2c1=O`, the red/green cell ratio (normalised) in assay [1] is 0.95 (inactive) and 0.88 (inactive). The normalised cell number is 1.1 and 0.99 in assay [1] (setting [7]); 1.04 and 0.87 in assay [1] (setting [8]). In addition, the compound was classed as inactive in assay [2], in assay [3], in assay [4], in assay [5] and in assay [6].

As to `CCCCCN(C)CCC(O)(P(=O)(O)O)P(=O)(O)O`, the red/green cell ratio (normalised) in assay [1] is 1.14 (inactive). The figures for the normalised cell number in assay [1] (setting [7]) and in assay [1] (setting [8]) were 0.86 and 0.98, respectively. For the same compound, the call in assay [2], in assay [3], in assay [4], in assay [5] and in assay [6] was inactive.

For the compound `CC1=CC(=O)c2ccccc2C1=O`, the red/green cell ratio (normalised) in assay [1] is 0.99 (inactive). For the same compound, the normalised cell number was determined as 1.09 in assay [1] (setting [7]) and 1.08 in assay [1] (setting [8]). Moreover, the AC50 (in general, the concentration at which the activity in the assay is half-maximal) in assay [2] was 23.5 µM (active); in assay [3], 23.5 µM (active); in assay [4], 8.33 µM (active); in assay [5], 26.4 µM (active).

For the compound `COc1cc([C@H]2Oc3cc([C@H]4Oc5cc(O)cc(O)c5C(=O)[C@@H]4O)ccc3O[C@@H]2CO)ccc1O`, the red/green cell ratio (normalised) in assay [1] is 0.97 (inactive). Moreover, the normalised cell number is 0.9 in assay [1] (setting [7]) and 0.88 in assay [1] (setting [8]). In addition, the result in assay [2], in assay [3] and in assay [4] was inactive.

As to `CNC[C@H](O)c1cccc(O)c1`, the red/green cell ratio (normalised) in assay [1] is 1.3 (inactive). The normalised cell number in assay [1] (setting [7]) was determined as 0.85; in assay [1] (setting [8]) it was 1.11. Also, the compound was classed as inactive in assay [2], in assay [3], in assay [4], in assay [5] and in assay [6].

For the compound `Cn1cnc2c1c(=O)[nH]c(=O)n2C`, in assay [1], the red/green cell ratio (normalised) is 0.94 (inactive). Besides, the normalised cell number in assay [1] (setting [7]) is 0.96; in assay [1] (setting [8]), 0.9. The compound was called inactive in assay [2] and in assay [6]. For the same compound, the AC50 is 23.5 µM (active) in assay [3], 23.5 µM (active) in assay [4] and 10.5 µM (active) in assay [5].

In the case of `COc1cc2c(N3CCN(C(=O)Nc4ccc(OC(C)C)cc4)CC3)ncnc2cc1OCCCN1CCCCC1`, the red/green cell ratio (normalised) in assay [1] was 1.13 (inactive). The normalised cell number in assay [1] (setting [7]) was 1.09; in assay [1] (setting [8]) it was 1.23. The call in assay [2], in assay [3] and in assay [6] was inactive.

For `Nc1ncnc2c1ncn2[C@@H]1O[C@H](CO)[C@@H](O)[C@H]1O`, in assay [1], the red/green cell ratio (normalised) was 1.15 (inactive). Also, the normalised cell number came out at 0.81 in assay [1] (setting [7]) and 0.94 in assay [1] (setting [8]). The AC50 was 18.7 µM (active) in assay [3] and 0.935 µM (active) in assay [4].

As for `CC(C)(Sc1cc(C(C)(C)C)c(O)c(C(C)(C)C)c1)Sc1cc(C(C)(C)C)c(O)c(C(C)(C)C)c1`, the red/green cell ratio (normalised) in assay [1] was 1.01 (inactive). The normalised cell number in assay [1] (setting [7]) was found to be 1.14; in assay [1] (setting [8]), 1.16. In addition, the result in assay [3], in assay [4] and in assay [5] was inactive.

Turning to `Cn1c(=O)c2c(ncn2CC(O)CO)n(C)c1=O` (stereo not given), the red/green cell ratio (normalised) in assay [1] is 1.41 (inactive). For the same compound, the normalised cell number is 0.78 in assay [1] (setting [7]) and 1.1 in assay [1] (setting [8]). The outcome in assay [3], in assay [4], in assay [5] and in assay [6] was inactive.

On to `CCCOc1ccc2nc(NC(=O)OC)[nH]c2c1`, for which the red/green cell ratio (normalised) in assay [1] is 1.06 (inactive). Moreover, the normalised cell number in assay [1] (setting [7]) stood at 0.2; in assay [1] (setting [8]), 0.21. Moreover, the concentration at half-maximal activity (AC50) in assay [2] was 0.372 µM (active); in assay [6], 661 nM (active). The compound was called inactive in assay [3].

Consider `CC(=O)Oc1ccccc1C(=O)O`, for which the red/green cell ratio (normalised) in assay [1] is 0.84 (inactive). Besides, the results for the normalised cell number in assay [1] (setting [7]) and in assay [1] (setting [8]) were 1.28 and 1.08, respectively. The compound was classed as inactive in assay [2], in assay [4] and in assay [5].

`OC[C@H]1O[C@@H](Oc2ccc(O)cc2)[C@H](O)[C@@H](O)[C@@H]1O`: the red/green cell ratio (normalised) in assay [1] was 1.05 (inactive). Also, the normalised cell number came out at 1.15 in assay [1] (setting [7]) and 1.21 in assay [1] (setting [8]). The compound was classed as inactive in assay [3], in assay [4] and in assay [5].

Take `Nc1ccc(S(=O)(=O)Nc2ccnn2-c2ccccc2)cc1`: the red/green cell ratio (normalised) in assay [1] is 0.85 (inactive). In addition, the normalised cell number in assay [1] (setting [7]) stood at 1.05; in assay [1] (setting [8]) it was 0.9. Moreover, the call in assay [3], in assay [4] and in assay [5] was inactive.

As for `C[C@H]1c2cccc(O)c2C(O)=C2C(=O)[C@]3(O)C(O)=C(C(N)=O)C(=O)[C@@H](N(C)C)[C@@H]3[C@@H](O)[C@@H]21`, the red/green cell ratio (normalised) in assay [1] is 1.48 (inactive). The normalised cell number in assay [1] (setting [7]) was determined as 1.06; in assay [1] (setting [8]), 1.57. Further, the result in assay [3] and in assay [4] was inactive.

`Cc1cn[nH]c1`: the red/green cell ratio (normalised) in assay [1] is 0.92 (inactive) and 0.9 (inactive). Further, the normalised cell number was 0.94 and 1.1 in assay [1] (setting [7]); 0.86 and 0.99 in assay [1] (setting [8]). The call in assay [2] and in assay [6] was inactive. In addition, the results for the AC50 in assay [4] and in assay [5] were 0.105 µM (active) and 3.32 µM (active), respectively.

Turning to `Cc1ccccc1N1C(=O)c2cc(S(N)(=O)=O)c(Cl)cc2NC1C` (stereo not given), the red/green cell ratio (normalised) in assay [1] was 1.25 (inactive). In addition, the normalised cell number is 1.15 in assay [1] (setting [7]) and 1.44 in assay [1] (setting [8]). The outcome in assay [3], in assay [4] and in assay [5] was inactive.

In the case of `COc1cc(NS(=O)(=O)c2ccc(N)cc2)nc(OC)n1`, in assay [1], the red/green cell ratio (normalised) was 1.12 (inactive). The normalised cell number stood at 0.64 in assay [1] (setting [7]) and 0.72 in assay [1] (setting [8]). Moreover, the compound was classed as inactive in assay [3], in assay [4] and in assay [5].

Consider `NC(=O)N/N=C/c1ccc([N+](=O)[O-])o1`, for which the red/green cell ratio (normalised) in assay [1] is 1.13 (inactive). Moreover, the results for the normalised cell number in assay [1] (setting [7]) and in assay [1] (setting [8]) were 0.55 and 0.62, respectively. The call in assay [3] was inactive.

Consider `CCOC(=O)[C@H](CCc1ccccc1)N[C@@H](C)C(=O)N1CCC[C@H]1C(=O)O`, for which, in assay [1], the red/green cell ratio (normalised) was 0.88 (inactive). The normalised cell number turned out to be 1.12 in assay [1] (setting [7]) and 0.99 in assay [1] (setting [8]). The outcome in assay [3], in assay [4], in assay [5] and in assay [6] was inactive.

Turning to `O=c1oc2cc(O)ccc2s1`, the red/green cell ratio (normalised) in assay [1] is 0.91 (inactive) and 0.99 (inactive). The normalised cell number in assay [1] (setting [7]) was 1.1 and 0.89; in assay [1] (setting [8]), 1 and 0.88. Also, the result in assay [3], in assay [4], in assay [5] and in assay [6] was inactive.

For the compound `CC/C(=C(/CC)c1ccc(O)cc1)c1ccc(O)cc1`, the red/green cell ratio (normalised) in assay [1] was 1.15 (inactive). Also, the results for the normalised cell number in assay [1] (setting [7]) and in assay [1] (setting [8]) were 1.1 and 1.27, respectively. The compound was classed as inactive in assay [2], in assay [4] and in assay [6].
